Assay outcomes (PubChem BioAssay)
BCR signal inh: inhibitors of chronic active B-cell receptor signaling; ABC-DLBCL IkBa-CBG/CBR reporter, luminescence ratio, 4 h; Potency, µM (top dose mostly 46.1 µM), for the others: at the highest dose activity change, negative = inhibition, usual class: inhibitors; hit rate 0.05% among 340,000; AID 493014; active = well fitted inhibition curve with a large enough effect in the signal ratio, with a control signal flat, not every such curve was filed as active; inconclusive = small, poorly fitted or top-dose-only effect, or effect the other way, or a change in a side signal; the % refers to the signal ratio;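 also: potency is read from the fitted curve at half-maximal effect; plate controls were basal doxycycline-induced cells for no effect and cells given 10 µM MG132 for full effect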
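Compounds up to 46 uM were incubated four hours with TMD8 cells whose green CBG68 luciferase is fused to IkappaBalpha; red CBR luminescence normalised the signal, and concentration-effect curves were fitted to fusion, red and ratio data.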
IL1B secr inh: inflammasome signaling inhibition, IL-1 beta readout; AID 743279; hit rate 4.7% among 360,000; activity change, % at 57.5 µM; THP-1 LPS/ATP IL-1B secretion, AlphaLISA, 16 h; active compounds read low; in the data active = activity change below about -50%; inconclusive = mostly about -30% to -49%; also: % is scaled to controls: 0 for no effect and ±100 for the full control effect
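THP-1 cells pretreated 1 hr with compounds (up to 57.5 uM final), then stimulated with LPS (250 ng/mL final) plus ATP (1.25 mM final); secreted IL-1B measured by AlphaLISA after 16 hr, decreased signal indicating inhibition.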
SW480 rerep: induces DNA re-replication in SW480 colon adenocarcinoma cells; SW480 DNA re-replication, Hoechst DNA content imaging, 48 h; Potency, µM (series often up to 46.1 µM), without a hit: top-dose re-replication activation, usual class: activators; hit rate 1.8% among 340,000; also: potency is read from the fitted curve at half-maximal effect; % of control where 0% means no effect; nearly all actives have a fitted effect of over 55% in size
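DNA re-replication was detected as more nuclei of elevated Hoechst intensity after 48 hr exposure to compound (23 nL pinned per well of 250 cells).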
DT40 TDP1 CPT: growth inhibition of DT40 Tdp1-/-;hTDP1 cells with camptothecin (screen for TDP1 inhibitors); hit rate 12% among 420,000; Potency, µM (titrated, usually from 46.2 µM), inactives show top-dose activity change, negative = growth inhibition, hits mostly inhibitors; chicken DT40 Tdp1-/-;hTDP1 cells + 20 nM CPT, ATP luminescence, 48 h; AID 686979; also: potency is read from the fitted curve at half-maximal effect; % is scaled to controls: 0 for no effect and ±100 for the full control effect; nearly all actives have a fitted effect of over 55% in size
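Cell growth measured by CellTiter-Glo luminescence after a minimum 48 h, 37 C compound exposure with 20 nM CPT in Tdp1-knockout DT40 cells stably expressing hTDP1, seeded 400/well; qHTS titration format.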
MCF10A rerep: inducers of DNA re-replication in MCF 10A breast cells | MCF 10A DNA re-replication, Hoechst nuclear intensity, 48 h | Potency, µM (doses to about 46.1 µM), for the others: at the top dose activity, positive = re-replication, usual class: activators | hit rate 2.9% among 350,000; also: potency is read from the fitted curve at half-maximal effect; % of control where 0% means no effect; nearly all actives have a fitted effect of over 50% in size
DT40 TDP1 no CPT: qHTS for Inhibitors of human tyrosyl-DNA phosphodiesterase 1 (TDP1): qHTS in cells in absence of CPT | AID 686978, 2013 | DT40 Tdp1-/- hTDP1 cells, no CPT, ATP luminescence, 48 h | Potency, µM (series often up to 46.2 µM), for the others: top-dose activity change, negative = growth inhibition, actives largely listed as inhibitors | hit rate 15% among 420,000; also: potency is read from the fitted curve at half-maximal effect; % is scaled to controls: 0 for no effect and ±100 for the full control effect; nearly all actives have a fitted effect of over 55% in size
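No-CPT arm: Tdp1-/-;hTDP1 DT40 cells (400/well) plus compounds, incubated ≥48 hr at 37 °C. Readout CellTiter-Glo luminescence.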
Active calls of the source: *; ? = inconclusive; / = not tested or not shown; ! = not confirmed by another sample; [ ] = dose if it differs, or a comment. Shown are actives, neighbours in structure and some others; about 19% of the full set was active somewhere. Unless noted, calls follow the shape of the dose curve; as a rule, active = well fitted curve in the direction sought with a large enough effect; inconclusive = small, poorly fitted or top-dose-only effect, or another doubt; inactive = no such curve, though single readings can be large; an effect the other way counts as inactive or inconclusive.

SMILES | BCR signal inh | IL1B secr inh | SW480 rerep | DT40 TDP1 CPT | MCF10A rerep | DT40 TDP1 no CPT
O=C1C=C(c2ccc3[nH]ccc3c2)C[C@@H](c2ccc(Cl)cc2)C1 | ? | 0.0 | 23.2% | ? | 10.3µM* | ?
COc1ccc(C(=O)/C=C/Nc2cccc(C)n2)cc1OC | ? | -59.5* | -3.2%[9.22 µM] | ? | ? | -14.4%
Cc1ccc2occ(CN3CCOc4ccc(C(C)(O)COc5ccccc5)cc4C3)c(=O)c2c1 (configuration not stated) | / | / | / | 3.6%[9.04 µM] | / | ?
COc1cccc(NC(=O)CN(C)C(=O)/C=C/c2cn(-c3ccccc3)nc2-c2ccc(OC)c(OC)c2)c1 | / | -23.6 | -10.0% | ? | ? | 18.4µM*
Cc1ccc(C(=O)c2cnc3cc4c(cc3c2S(=O)(=O)c2ccccc2)OCCO4)cc1 | ? | -79.0* | ? | 18.4µM* | ? | 23.1µM*
CCOC(=O)N1CCN(S(=O)(=O)c2c(C)nc3scc(C)n3c2=O)CC1 | 0.6% | 28.8 | -5.8% | -6.5% | 4.7% | ?
CC1=C(C(=O)Nc2ccc(F)cc2F)C2(CCN(C(C)C)CC2)OC1=O | / | / | / | -6.8% | / | -1.7%
Cc1ccc(C)c(-n2c3nc(=O)[nH]c(=O)c-3cc3cc([N+](=O)[O-])ccc32)c1 | ? | -99.3* | 3.16µM* | 1.16µM* | ? | 0.82µM*
COc1ccccc1CNc1nc(=S)[nH]c2cc(OC)c(OC)cc12 | -0.6% | 54.5 | 3.26µM* | ? | -2.8% | ?
O=C(NCc1ccccc1F)c1ccc(S(=O)(=O)N2CCCC2)cc1 | / | -12.0 | / | -28.1% | / | -28.0%
CCc1ccccc1Nc1nn2c(=O)c3ccc(C(=O)NCCc4ccccc4)cc3nc2s1 | / | / | / | 10.3µM* | / | 23.1µM*
Brc1cccc[n+]1Cc1ccc(C[n+]2ccccc2Br)cc1 | / | / | / | 3.4% | / | -7.9%
CC(C)c1ccc(C2c3c(-c4ccccc4O)n[nH]c3C(=O)N2CCc2ccccc2)cc1 (configuration not stated) | / | / | / | ? | / | 11.6µM*
CC(=O)Nc1ccc(S(=O)(=O)NCC(=O)N2CCN(S(=O)(=O)c3cccs3)CC2)cc1 | -4.3% | -29.9 | -4.1% | 3.6% | 5.2% | 1.2%
COc1ccc(/C=C(\C#N)c2nc(-c3cc(Cl)ccc3OC)cs2)cc1 | / | / | / | -15.7% | / | -17.4%
CC(=O)Nc1cccc(-c2nc3ccccc3[nH]2)c1 | ? | 10.1 | 2.6% | 7.6% | -0.8% | 2.5%
Cc1ccc(CNC(=O)Cn2nnc(C(=O)Nc3cc(C)ccc3C)c2N)cc1 | 5.4% | 46.6 | -0.5% | -9.4% | 7.3% | 11.7%
CN(C)CCCN(C(=O)COc1ccccc1)c1nc2cc3c(cc2s1)OCCO3 | ? | -1.2 | -33.4% | -7.2% | 0.7% | -29.9%
COc1ccc(-n2nc3c(c2NC(=O)C(=O)NCc2ccccc2)CSC3)cc1 | 21.3% | / | / | ? | / | ?
Cc1ccccc1OCC(=O)NCCNC(=O)c1ccccn1 | -8.5% | 5.2 | -2.5% | 2.5% | -0.6% | -16.6%
CCc1ccc(NC(=O)CNC(=O)Cn2c(C)cc3ccccc3c2=O)cc1 | / | / | / | -1.2% | / | -2.4%
CCc1ccc(/C=C2/Sc3ccccc3N(CC(=O)NCCCN3CCOCC3)C2=O)cc1 | ? | -65.2* | ? | ? | ? | 20.6µM*
Cc1ccc(-c2cc(C(=O)NCc3ccccn3)c3ccccc3n2)cc1C | 4.5% | -13.8 | ? | ? | 5.8µM* | 7.31µM*
CCSc1nnc(NS(=O)(=O)c2ccc(OC)cc2)s1 | -1.7% | 16.1 | -58.2% | 7.7% | 0.731µM* | 4.7%
COCCOC(=O)C1=C(C)NC(C)=C(C(=O)OC/C=C/c2ccccc2)C1c1cccc([N+](=O)[O-])c1 (configuration not stated) | / | / | 29.9µM* | ? | -1.7% | ?
SMILES | BCR signal inh | IL1B secr inh | SW480 rerep | DT40 TDP1 CPT | MCF10A rerep | DT40 TDP1 no CPT
CCN(CC)C(=O)CSc1nnc(-c2ccccc2)o1 | ? | -2.0 | ? | 8.1% | 5.17µM* | -2.4%
Cc1cccc(C(=O)Nc2ccc(C(=O)c3ccccc3)cc2)c1 | / | -80.2* | ? | ? | ? | ?
CC(=O)N1CCC(N(C(=O)Nc2ccc(C)c(C)c2)C2CCCC2)CC1 | 5.9% | 5.8 | 9.7% | -15.1% | -6.7% | -15.0%
O=C([O-])c1ccccc1-[n+]1c(-c2ccccc2)cc(-c2ccccc2)cc1-c1ccccc1 | ? | 10.0 | -6.9% | 4.61µM* | -8.9% | 5.8µM*
F[Si-2](F)(F)(F)(F)F | / | / | 3.8% | -8.6% | 5.2% | -25.5%
CCn1c(=N)c(C(=O)NCc2ccccc2)cc2c(=O)n3cc(C)ccc3nc21 | / | / | / | -3.2% | / | 2.4%
CCCCCCSc1ccc(-c2nc3ccc(C)cn3c2NCc2ccccc2)cc1 | -0.6% | -109.9*! | -2.1%[9.22 µM] | 23.1µM*! | ? | 16.4µM*!
CC(C)[C@H](CO)Nc1nc(NCc2ccc(S(N)(=O)=O)cc2)c2ncn(C(C)C)c2n1 | ? | -103.4* | 18.4µM* | ? | 27.3% | ?
COc1cccc(CNC(=O)c2cc(COc3c(F)cccc3F)on2)c1 | ? | ? | -9.2% | -9.2% | -4.4% | -21.7%
Cc1ccccc1Nc1c(-c2ccc(Cl)s2)nc2cccc(C)n12 | / | / | / | 8.2µM* | / | ?
CCCC(=O)NC(c1ccccc1Cl)c1c(O)ccc2ccccc12 (configuration not stated) | ? | -26.4 | ? | ? | 14.5% | ?
On1onc2c3cc(-c4ccccc4)nc3ccc21 | ? | -14.4 | 7.31µM* | 2.91µM* | 8.2µM* | 5.17µM*
CCNC(=O)/C(=C/c1ccco1)NC(=O)/C=C/c1ccccc1 | 0.4% | -28.1 | -3.1% | -9.8% | 8.0% | 1.4%
Cc1cccc([C@@H]2[C@@H]3C(=O)N(Cc4ccccc4)C(=O)[C@@H]3[C@]3(Cc4ccc(Cl)cc4)C(=O)N(c4ccc(Br)cc4)C(=O)N23)c1 | ? | -9.9 | -7.0% | -28.8% | -27.2% | ?
Cc1ccc(S(=O)(=O)N2CCC(=O)N([C@H](COCc3ccc(Cl)c(Cl)c3)Cc3ccccc3)CC2)cc1 | / | 32.4 | / | ? | / | ?
CCN(CC)CCNc1oc(-c2ccccc2)nc1S(=O)(=O)c1ccccc1 | -0.7% | -23.7 | -4.6% | ? | 12.8% | ?
N#Cc1ccccc1NC(=O)COC(=O)/C=C/c1ccc(S(=O)(=O)N2CCOCC2)cc1 | -3.5% | -8.1 | -29.7% | 6.3% | -0.5% | -8.5%
O=C(NC1CCCCC1)c1ccc2snnc2c1 | ? | -1.8 | -10.0% | ? | -8.7% | ?
